Publication PMC5540273 (PLoS ONE, 2017)
Like-named read-outs stand apart in the source and are kept apart here.

How the values were obtained:
Details in all cases: n = 1
[1] = tested on: T1, FAK
T1 construct: gene PTK2

[2] = tested on: FER
[3] = tested on: FES
[4] = tested on: FGFR1
[5] = tested on: FGFR2
[6] = tested on: FGFR3
[7] = tested on: FGFR4
[8] = tested on: FGR
[9] = tested on: FLT1
[10] = tested on: FLT3-autoinhibited
[11] = tested on: FLT3
[12] = tested on: FLT4
[13] = tested on: FRK
[14] = tested on: FYN
[15] = tested on: GAK
[16] = tested on: T2, GCN2(Kin.Dom.2,S808G)
T2 construct: gene EIF2AK4

[17] = tested on: GRK1
[18] = tested on: T3, GRK2
T3 construct: gene ADRBK1

[19] = tested on: T4, GRK3
T4 construct: gene ADRBK2

[20] = tested on: GRK4
[21] = concentration: 1 μM, replicates: in singlicate
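Note: KINOMEscan kinase panel screen.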

Cc1ccc(C(=O)Nc2ccc(Nc3ccnc4cc(-c5ccccn5)ccc34)cc2O)cc1.Cl [GW440146]
%Inh [1, 21]: 0%
%Inh [2, 21]: 30%
%Inh [3, 21]: 0%
%Inh [4, 21]: 1%
%Inh [5, 21]: 0%
%Inh [6, 21]: 0%
%Inh [7, 21]: 0%
%Inh [8, 21]: 59%
%Inh [9, 21]: 28%
%Inh [10, 21]: 0%
%Inh [11, 21]: 0%
%Inh [12, 21]: 0%
%Inh [13, 21]: 48%
%Inh [14, 21]: 41%
%Inh [15, 21]: 7%
%Inh [16, 21]: 12%
%Inh [17, 21]: 0%
%Inh [18, 21]: 0%
%Inh [19, 21]: 24%
%Inh [20, 21]: 0%

Cn1ccc2ncnc(Oc3cccc(C(=O)Nc4ccccc4)c3)c21
%Inh [1, 21]: 5%
%Inh [2, 21]: 8%
%Inh [3, 21]: 4%
%Inh [4, 21]: 0%
%Inh [5, 21]: 0%
%Inh [6, 21]: 0%
%Inh [7, 21]: 6%
%Inh [8, 21]: 5%
%Inh [9, 21]: 54%
%Inh [10, 21]: 15%
%Inh [11, 21]: 17%
%Inh [12, 21]: 0%
%Inh [13, 21]: 27%
%Inh [14, 21]: 8%
%Inh [15, 21]: 0%
%Inh [16, 21]: 14%
%Inh [17, 21]: 0%
%Inh [18, 21]: 0%
%Inh [19, 21]: 8%
%Inh [20, 21]: 3%

COc1cccc(NC(=O)NC2CCN(c3ccnc(Nc4ccc(F)cc4)n3)C2)c1 (centres unmarked) [GSK1379721]
%Inh [1, 21]: 0%
%Inh [2, 21]: 0%
%Inh [3, 21]: 0%
%Inh [4, 21]: 0%
%Inh [5, 21]: 0%
%Inh [6, 21]: 6%
%Inh [7, 21]: 1%
%Inh [8, 21]: 0%
%Inh [9, 21]: 11%
%Inh [10, 21]: 0%
%Inh [11, 21]: 3%
%Inh [12, 21]: 0%
%Inh [13, 21]: 0%
%Inh [14, 21]: 25%
%Inh [15, 21]: 3%
%Inh [16, 21]: 0%
%Inh [17, 21]: 0%
%Inh [18, 21]: 0%
%Inh [19, 21]: 18%
%Inh [20, 21]: 0%

CC(C)(C)c1ccc(C(=O)Nc2cn3cc(Cl)ccc3n2)cc1
%Inh [1, 21]: 0%
%Inh [2, 21]: 4%
%Inh [3, 21]: 0%
%Inh [4, 21]: 12%
%Inh [5, 21]: 0%
%Inh [6, 21]: 0%
%Inh [7, 21]: 0%
%Inh [8, 21]: 0%
%Inh [9, 21]: 43%
%Inh [10, 21]: 0%
%Inh [11, 21]: 70%
%Inh [12, 21]: 0%
%Inh [13, 21]: 12%
%Inh [14, 21]: 99.3%
%Inh [15, 21]: 0%
%Inh [16, 21]: 36%
%Inh [17, 21]: 10%
%Inh [18, 21]: 0%
%Inh [19, 21]: 0%
%Inh [20, 21]: 0%

COc1ccc(Nc2nccc(-c3cccc(NC(=O)c4cc5cc(F)ccc5[nH]4)c3)n2)cc1 [GSK1229782]
%Inh [1, 21]: 1%
%Inh [2, 21]: 43%
%Inh [3, 21]: 27%
%Inh [4, 21]: 21%
%Inh [5, 21]: 0%
%Inh [6, 21]: 13%
%Inh [7, 21]: 2%
%Inh [8, 21]: 60%
%Inh [9, 21]: 17%
%Inh [10, 21]: 0%
%Inh [11, 21]: 39%
%Inh [12, 21]: 0%
%Inh [13, 21]: 40%
%Inh [14, 21]: 31%
%Inh [15, 21]: 49%
%Inh [16, 21]: 4%
%Inh [17, 21]: 0%
%Inh [18, 21]: 0%
%Inh [19, 21]: 45%
%Inh [20, 21]: 0%

Cc1ccc(NC(=O)Nc2cccc(C(F)(F)F)c2)cc1 [GSK955403]
%Inh ([1]; 1 µM): 1%
%Inh ([2]; 1 µM): 0%
%Inh ([3]; 1 µM): 0%
%Inh ([4]; 1 µM): 1%
%Inh ([5]; 1 µM): 0%
%Inh ([6]; 1 µM): 5%
%Inh ([7]; 1 µM): 0%
%Inh ([8]; 1 µM): 0%
%Inh ([9]; 1 µM): 23%
%Inh ([10]; 1 µM): 0%
%Inh ([11]; 1 µM): 59%
%Inh ([12]; 1 µM): 12%
%Inh ([13]; 1 µM): 0%
%Inh ([14]; 1 µM): 0%
%Inh ([15]; 1 µM): 0%
%Inh ([16]; 1 µM): 0%
%Inh ([17]; 1 µM): 2%
%Inh ([18]; 1 µM): 0%
%Inh ([19]; 1 µM): 0%
%Inh ([20]; 1 µM): 0%

CC(=O)Nc1nc2cnc(Nc3cc(NC(=O)c4cccc(CCC#N)c4)ccc3C)nc2s1
%Inh [1, 21]: 7%
%Inh [2, 21]: 0%
%Inh [3, 21]: 17%
%Inh [4, 21]: 9%
%Inh [5, 21]: 22%
%Inh [6, 21]: 17%
%Inh [7, 21]: 0%
%Inh [8, 21]: 21%
%Inh [9, 21]: 30%
%Inh [10, 21]: 5%
%Inh [11, 21]: 0%
%Inh [12, 21]: 30%
%Inh [13, 21]: 83%
%Inh [14, 21]: 4%
%Inh [15, 21]: 7%
%Inh [16, 21]: 0%
%Inh [17, 21]: 0%
%Inh [18, 21]: 0%
%Inh [19, 21]: 0%
%Inh [20, 21]: 0%
